# Data published in the supplement of paper PMC4022240.
# ± gives the standard deviation.
# T1: HaloTag-ATRX ADD domain (163-292)
# T1 chain: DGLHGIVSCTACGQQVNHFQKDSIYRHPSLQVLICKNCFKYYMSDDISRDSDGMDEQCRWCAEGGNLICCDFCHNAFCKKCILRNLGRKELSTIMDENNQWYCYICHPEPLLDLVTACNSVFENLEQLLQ
# B1: H3 1-13 A R T K Q T A R K S T G G (peptide)
# chain: ARTKQTARKSTGG
# B2: H3 1-13 A R T Kac Q T A R Kac S T G G (peptide)
# chain: ARTKQTARKSTGG
# B3: H3 1-13 A R T Kac Q T A R Kme S T G G (peptide)
# chain: ARTKQTARKSTGG
# B4: H3 1-13 A R T Kac Q T A R Kme2 S T G G (peptide)
# chain: ARTKQTARKSTGG
# B5: H3 1-13 A R T Kac Q T A R Kme3 S T G G (peptide)
# chain: ARTKQTARKSTGG
# B6: H3 1-13 A R T Kac Q Tph A R K S T G G (peptide)
# chain: ARTKQTARKSTGG
# B7: H3 1-13 A R T Kac Q T A R K S T G G (peptide)
# chain: ARTKQTARKSTGG
# B8: H3 1-13 A R T Kme Q T A R K S T G G (peptide)
# chain: ARTKQTARKSTGG
# B9: H3 1-13 A R T Kme Q T A R Kac S T G G (peptide)
# chain: ARTKQTARKSTGG
# B10: H3 1-13 A R T Kme Q T A R Kme S T G G (peptide)
# chain: ARTKQTARKSTGG
# Key:
# Assay in all cases: peptide microarray binding signal (635 nm), min-max normalized on array (fraction of array maximum); higher = stronger binding
# Conditions in all cases: peptide region: H3 1-13
# [1] = target: T1, HaloTag-ATRX ADD domain (163-292)
# Description: (§1)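 Histone 13-mer peptides were synthesized as cellulose conjugates with a C-terminal 20-atom PEG linker and printed in triplicate on nitrocellulose. The sequence given is the unmodified backbone; PTMs (Kme1/2/3, Kac, Sph/Tph, Rme/Rme2a/Rme2s, Rcit) are listed in the label and the 'peptide modifications' condition. Slides were probed at 4 °C for 1 h with biotin-labelled (HQ)5-HaloTag reader fusions (ATRX-ADD, ING2-PHD) then streptavidin-Alexa647, or with rabbit histone antibodies then anti-rabbit Alexa647. The mean 635 nm signal of the triplicate spots was scaled 0-1 between the lowest and highest values on each array.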
# [2] = target: HaloTag-ING2 PHD (mouse Ing2 200-280)
# Description: as §1
# [3] = target: anti-H3K4me3 antibody ab8580
# Description: as §1
# [4] = target: anti-H3K9me3 antibody ab8898
# Description: as §1
# [5] = binder concentration: 1:2,000 dilution
# [6] = binder concentration: 1:10,000 dilution
# [7] = peptide modifications: H3K4ac H3K9ac, binder concentration: 1:2,000 dilution
# [8] = peptide modifications: H3K4ac H3K9ac, binder concentration: 1:10,000 dilution
# [9] = peptide modifications: H3K4ac H3K9me1, binder concentration: 1:2,000 dilution
# [10] = peptide modifications: H3K4ac H3K9me1, binder concentration: 1:10,000 dilution
# [11] = peptide modifications: H3K4ac H3K9me2, binder concentration: 1:2,000 dilution
# [12] = peptide modifications: H3K4ac H3K9me2, binder concentration: 1:10,000 dilution
# [13] = peptide modifications: H3K4ac H3K9me3, binder concentration: 1:2,000 dilution
# [14] = peptide modifications: H3K4ac H3K9me3, binder concentration: 1:10,000 dilution
# [15] = peptide modifications: H3K4ac H3T6ph, binder concentration: 1:2,000 dilution
# [16] = peptide modifications: H3K4ac H3T6ph, binder concentration: 1:10,000 dilution
# [17] = peptide modifications: H3K4ac, binder concentration: 1:2,000 dilution
# [18] = peptide modifications: H3K4ac, binder concentration: 1:10,000 dilution
# [19] = peptide modifications: H3K4me1, binder concentration: 1:2,000 dilution
# [20] = peptide modifications: H3K4me1, binder concentration: 1:10,000 dilution
# [21] = peptide modifications: H3K4me1 H3K9ac, binder concentration: 1:2,000 dilution
# [22] = peptide modifications: H3K4me1 H3K9ac, binder concentration: 1:10,000 dilution
# [23] = peptide modifications: H3K4me1 H3K9me1, binder concentration: 1:2,000 dilution
# [24] = peptide modifications: H3K4me1 H3K9me1, binder concentration: 1:10,000 dilution
binder,measurement,setting,value
B1,peptide microarray binding signal,[1]; binder concentration: 50 nM,0.0155 ± 0.00087
same,peptide microarray binding signal,[1]; binder concentration: 500 nM,0.0263 ± 0.0017
same,peptide microarray binding signal,[2]; binder concentration: 10 nM,0.0231 ± 0.0017
same,peptide microarray binding signal,[2]; binder concentration: 100 nM,0.00957 ± 0.0015
same,peptide microarray binding signal,[3]; [5],0.00185 ± 0.00055
same,peptide microarray binding signal,[3]; [6],0.00126 ± 6.5e-05
same,peptide microarray binding signal,[4]; [5],0.00196 ± 0.00012
same,peptide microarray binding signal,[4]; [6],0.000807 ± 1.5e-05
B2,peptide microarray binding signal,"[1]; peptide modifications: H3K4ac H3K9ac, binder concentration: 50 nM",0.0941 ± 0.064
same,peptide microarray binding signal,"[1]; peptide modifications: H3K4ac H3K9ac, binder concentration: 500 nM",0.0794 ± 0.02
same,peptide microarray binding signal,"[2]; peptide modifications: H3K4ac H3K9ac, binder concentration: 10 nM",0.0863 ± 0.014
same,peptide microarray binding signal,"[2]; peptide modifications: H3K4ac H3K9ac, binder concentration: 100 nM",0.099 ± 0.0066
same,peptide microarray binding signal,[3]; [7],0.047 ± 0.0095
same,peptide microarray binding signal,[3]; [8],0.139 ± 0.057
same,peptide microarray binding signal,[4]; [7],0.102 ± 0.0083
same,peptide microarray binding signal,[4]; [8],0.123 ± 0.018
B3,peptide microarray binding signal,"[1]; peptide modifications: H3K4ac H3K9me1, binder concentration: 50 nM",0.00809 ± 0.00079
same,peptide microarray binding signal,"[1]; peptide modifications: H3K4ac H3K9me1, binder concentration: 500 nM",0.0149 ± 0.0037
same,peptide microarray binding signal,"[2]; peptide modifications: H3K4ac H3K9me1, binder concentration: 10 nM",0.0703 ± 0.011
same,peptide microarray binding signal,"[2]; peptide modifications: H3K4ac H3K9me1, binder concentration: 100 nM",0.1 ± 0.035
same,peptide microarray binding signal,[3]; [9],0.00664 ± 0.0014
same,peptide microarray binding signal,[3]; [10],0.0205 ± 0.012
same,peptide microarray binding signal,[4]; [9],0.00574 ± 0.00077
same,peptide microarray binding signal,[4]; [10],0.00565 ± 0.00024
B4,peptide microarray binding signal,"[1]; peptide modifications: H3K4ac H3K9me2, binder concentration: 50 nM",0.00875 ± 0.0011
same,peptide microarray binding signal,"[1]; peptide modifications: H3K4ac H3K9me2, binder concentration: 500 nM",0.0157 ± 0.0031
same,peptide microarray binding signal,"[2]; peptide modifications: H3K4ac H3K9me2, binder concentration: 10 nM",0.0771 ± 0.0077
same,peptide microarray binding signal,"[2]; peptide modifications: H3K4ac H3K9me2, binder concentration: 100 nM",0.0944 ± 0.0071
same,peptide microarray binding signal,[3]; [11],0.00689 ± 0.0014
same,peptide microarray binding signal,[3]; [12],0.00702 ± 0.001
same,peptide microarray binding signal,[4]; [11],0.00331 ± 0.0003
same,peptide microarray binding signal,[4]; [12],0.00455 ± 0.00089
B5,peptide microarray binding signal,"[1]; peptide modifications: H3K4ac H3K9me3, binder concentration: 50 nM",0.0136 ± 0.004
same,peptide microarray binding signal,"[1]; peptide modifications: H3K4ac H3K9me3, binder concentration: 500 nM",0.0491 ± 0.024
same,peptide microarray binding signal,"[2]; peptide modifications: H3K4ac H3K9me3, binder concentration: 10 nM",0.0828 ± 0.015
same,peptide microarray binding signal,"[2]; peptide modifications: H3K4ac H3K9me3, binder concentration: 100 nM",0.0894 ± 0.0073
same,peptide microarray binding signal,[3]; [13],0.0339 ± 0.018
same,peptide microarray binding signal,[3]; [14],0.0225 ± 0.0063
same,peptide microarray binding signal,[4]; [13],0.0825 ± 0.052
same,peptide microarray binding signal,[4]; [14],0.0423 ± 0.027
B6,peptide microarray binding signal,"[1]; peptide modifications: H3K4ac H3T6ph, binder concentration: 50 nM",0.00693 ± 0.00026
same,peptide microarray binding signal,"[1]; peptide modifications: H3K4ac H3T6ph, binder concentration: 500 nM",0.0116 ± 0.0014
same,peptide microarray binding signal,"[2]; peptide modifications: H3K4ac H3T6ph, binder concentration: 10 nM",0.0574 ± 0.0059
same,peptide microarray binding signal,"[2]; peptide modifications: H3K4ac H3T6ph, binder concentration: 100 nM",0.0396 ± 0.0055
same,peptide microarray binding signal,[3]; [15],0.00242 ± 0.00029
same,peptide microarray binding signal,[3]; [16],0.00417 ± 0.00026
same,peptide microarray binding signal,[4]; [15],0.0013 ± 0.00014
same,peptide microarray binding signal,[4]; [16],0.000923 ± 9.6e-06
B7,peptide microarray binding signal,"[1]; peptide modifications: H3K4ac, binder concentration: 50 nM",0.0102 ± 0.00024
same,peptide microarray binding signal,"[1]; peptide modifications: H3K4ac, binder concentration: 500 nM",0.0281 ± 0.0023
same,peptide microarray binding signal,"[2]; peptide modifications: H3K4ac, binder concentration: 10 nM",0.214 ± 0.045
same,peptide microarray binding signal,"[2]; peptide modifications: H3K4ac, binder concentration: 100 nM",0.0856 ± 0.085
same,peptide microarray binding signal,[3]; [17],0.00445 ± 0.0025
same,peptide microarray binding signal,[3]; [18],0.00188 ± 0.00011
same,peptide microarray binding signal,[4]; [17],0.00439 ± 0.00098
same,peptide microarray binding signal,[4]; [18],0.0019 ± 0.00014
B8,peptide microarray binding signal,"[1]; peptide modifications: H3K4me1, binder concentration: 50 nM",0.00755 ± 0.00014
same,peptide microarray binding signal,"[1]; peptide modifications: H3K4me1, binder concentration: 500 nM",0.0155 ± 0.00093
same,peptide microarray binding signal,"[2]; peptide modifications: H3K4me1, binder concentration: 10 nM",0.0269 ± 0.0015
same,peptide microarray binding signal,"[2]; peptide modifications: H3K4me1, binder concentration: 100 nM",0.112 ± 0.035
same,peptide microarray binding signal,[3]; [19],0.0156 ± 0.0047
same,peptide microarray binding signal,[3]; [20],0.0142 ± 0.0025
same,peptide microarray binding signal,[4]; [19],0.00231 ± 0.00034
same,peptide microarray binding signal,[4]; [20],0.00173 ± 1.7e-05
B9,peptide microarray binding signal,"[1]; peptide modifications: H3K4me1 H3K9ac, binder concentration: 50 nM",0.0172 ± 0.00082
same,peptide microarray binding signal,"[1]; peptide modifications: H3K4me1 H3K9ac, binder concentration: 500 nM",0.0329 ± 0.0029
same,peptide microarray binding signal,"[2]; peptide modifications: H3K4me1 H3K9ac, binder concentration: 10 nM",0.758 ± 0.07
same,peptide microarray binding signal,"[2]; peptide modifications: H3K4me1 H3K9ac, binder concentration: 100 nM",0.727 ± 0.11
same,peptide microarray binding signal,[3]; [21],0.27 ± 0.033
same,peptide microarray binding signal,[3]; [22],0.157 ± 0.018
same,peptide microarray binding signal,[4]; [21],0.00678 ± 0.00086
same,peptide microarray binding signal,[4]; [22],0.00634 ± 0.00026
B10,peptide microarray binding signal,"[1]; peptide modifications: H3K4me1 H3K9me1, binder concentration: 50 nM",0.00743 ± 0.00015
same,peptide microarray binding signal,"[1]; peptide modifications: H3K4me1 H3K9me1, binder concentration: 500 nM",0.0134 ± 0.00046
same,peptide microarray binding signal,"[2]; peptide modifications: H3K4me1 H3K9me1, binder concentration: 10 nM",0.105 ± 0.023
same,peptide microarray binding signal,"[2]; peptide modifications: H3K4me1 H3K9me1, binder concentration: 100 nM",0.145 ± 0.024
same,peptide microarray binding signal,[3]; [23],0.0452 ± 0.0073
same,peptide microarray binding signal,[3]; [24],0.0277 ± 0.0056
same,peptide microarray binding signal,[4]; [23],0.00387 ± 0.00011
same,peptide microarray binding signal,[4]; [24],0.00248 ± 0.00012
